Assay results reported in PubChem BioAssay (EPA / NIEHS).
Results filed as inconclusive are left out. Active and inactive are the calls of the source. How the source made its calls, unless noted: active means hit-call score of the fitted dose curve at least 0.9, where 1 is the maximum; inactive means score below 0.9.

Assays:
[1] = system: DIO2 (gene 1734); test: CCTE_GLTED_hDIO2: CCTE's human Deiodinase 2 (DIO2) Inhibition Assay, Great Lakes Toxicology and Ecology Division (GLTED) Lab (AID 2284050; active means hit-call score of the fitted dose curve at least 0.9, where 1 is the maximum)
Procedure, shortened: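 Readout: absorbance from Sandell-Kolthoff detection of free iodide released by human DIO2 during a 3 h incubation with chemical. Cell-free format, n=3; activity fitted relative to DMSO negative control.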

[2] = system: DIO3 (gene 1735); test: CCTE_GLTED_hDIO3: CCTE's human Deiodinase 3 (DIO3) Inhibition Assay, Great Lakes Toxicology and Ecology Division (GLTED) Lab (AID 2284055; active means hit-call score of the fitted dose curve at least 0.9, where 1 is the maximum;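 further: potency is for inhibition seen as loss of released iodide signal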)
Procedure, shortened: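 hDIO3 (adenovirus-expressed) + test chemical, 3 h incubation; free iodide quantified by Sandell-Kolthoff reaction, absorbance read-out. DMSO negative control, n=3.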

[3] = CCTE_Shafer_MEA_dev_burst_rate: CCTE's Neural Network Formation Assay for Burst Rate, Shafer Lab (AID 2284042)
Procedure, shortened: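 Exposure ran continuously over 12 days of network development in rat cortical cultures, with compound refreshed during full media changes on DIV 5 and 9. Single-electrode bursts per recording time, well-mean over active electrodes, trapezoidal AUC across days 5–12, fitted downward relative to DMSO.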

[4] = CCTE_Shafer_MEA_dev_bursting_electrodes_number: CCTE's Neural Network Formation Assay for Number of Bursting Electrodes, Shafer Lab (AID 2284043; active means hit-call score of the fitted dose curve at least 0.9, where 1 is the maximum)
Procedure, shortened: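 Rat cortical primary neurons, 48-well MEA, 16 electrodes/well; dosing DIV 0–12, re-dosed with full media change DIV 5, 9. Recordings DIV 5/7/9/12, AxIS adaptive spike detector; bursting electrode = ≥1 burst/2 min. AUC across days; loss of signal vs DMSO.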

[5] = CCTE_Shafer_MEA_dev_per_burst_interspike_interval: CCTE's Neural Network Formation Assay for Burst Interspike Interval, Shafer Lab (AID 2284044);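 further: mean spike spacing inside bursts as AUC over recordings on days 5 7 9 12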
Procedure, shortened: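 Neurons from rat cortex plated onto PEI-coated MEA wells with laminin […] at 1.5 x 10^5 cells/well, then treated from day 0. Media and compound fully replaced on DIV 5 and 9. Extracellular spontaneous firing recorded four times; interspike interval per burst summarised as AUC.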

[6] = CCTE_Shafer_MEA_dev_burst_duration_mean: CCTE's Neural Network Formation Assay for Mean Burst Duration, Shafer Lab (AID 2284045)
Procedure, shortened: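 Rat cortical cultures, 1.5 x 10^5 cells/well with laminin drop; continuous dosing days 0–12, media plus treatment refreshed DIV 5, 9. AxIS adaptive spike detection; mean single-electrode burst duration, AUC over four recordings, negative direction vs DMSO.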

[7] = CCTE_Shafer_MEA_dev_interburst_interval_mean: CCTE's Neural Network Formation Assay for Mean Interburst Interval, Shafer Lab (AID 2284046);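 further: well-mean interburst interval of bursting electrodes as AUC over four recording days; curve fitted for decrease in interburst interval relative to DMSO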
Procedure, shortened: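 Primary rat cortical neurons on PEI-coated 48-well MEA plates (laminin added with cells at plating) (16 electrodes/well), exposed from plating day 0 with renewal at DIV 5 and 9. Mean inter-burst interval averaged over bursting electrodes, AUC across days 5, 7, 9, 12; DMSO baseline.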

[8] = CCTE_Shafer_MEA_dev_inter_network_spike_interval_mean: CCTE's Neural Network Formation Assay for Mean Inter-network Spike Interval, Shafer Lab (AID 2284047)
Procedure, shortened: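 Mean time between consecutive network-spike peaks, recorded extracellularly (adaptive spike detection) on DIV 5, 7, 9 and 12, summarized as trapezoidal AUC. Rat cortical cultures on MEAs dosed continuously days 0–12, re-dosed at feeds; loss-of-signal fit relative to DMSO.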

[9] = CCTE_Shafer_MEA_dev_network_spike_number: CCTE's Neural Network Formation Assay for Number of Network Spikes, Shafer Lab (AID 2284048);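 further: synchronized bursts across electrodes counted on days 5 7 9 12 and integrated as AUC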
Procedure, shortened: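 Rat cortical primary cultures on 48-well MEA (16 electrodes/well); continuous exposure DIV 0–12, full medium and treatment exchange DIV 5, 9. Readout: network spike count, AxIS adaptive detection, recordings DIV 5/7/9/12 collapsed to AUC; loss-of-signal fit, DMSO baseline.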

[10] = CCTE_Shafer_MEA_dev_network_spike_peak: CCTE's Neural Network Formation Assay for Mean Number of Electrodes in Network Spike, Shafer Lab (AID 2284049);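 on AC50: fitted for loss of signal meaning fewer electrodes in network spikes than DMSO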
Procedure, shortened: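 Network-spike peak electrode count from recordings on days 5, 7, 9 and 12 was combined as trapezoidal area under the curve. Rat cortical cultures were treated continuously from plating, with compound renewed at each feed (DIV 5, 9); fits versus DMSO.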

[11] = CCTE_Shafer_MEA_dev_spike_duration_mean: CCTE's Neural Network Formation Assay for Mean Spike Duration, Shafer Lab (AID 2284051);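 further: mean network spike duration pooled as area under curve over DIV 5 to 12 recordings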
Procedure, shortened: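 Spontaneous activity was recorded on days 5, 7, 9 and 12 from rat cortical cultures grown on microelectrode arrays and dosed continuously from day 0, with media and compound renewed after the DIV 5 and 9 recordings. Network-spike duration was collapsed by area under the curve.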

[12] = CCTE_Shafer_MEA_dev_network_spike_duration_std: CCTE's Neural Network Formation Assay for Standard Deviation of Network Spike Duration, Shafer Lab (AID 2284052);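 further: hits are decreases in network spike duration SD versus DMSO vehicle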
Procedure, shortened: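 Network spike duration variability was collapsed across recordings on days 5, 7, 9 and 12 by trapezoidal area-under-curve and fitted downward against DMSO. Cultures were rat cortical neurons on PEI-coated MEA plates, dosed continuously from plating, refed with compound DIV 5/9.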

[13] = CCTE_Shafer_MEA_dev_per_network_spike_spike_percent: CCTE's Neural Network Formation Assay for Percent of Spikes in a Network Spike, Shafer Lab (AID 2284054)
Procedure, shortened: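 Read-out: percent of spikes falling in a 0.05 s window at network-spike peak, from spontaneous MEA recordings on days 5, 7, 9 and 12; trapezoidal AUC; loss of signal versus DMSO. Rat cortical cultures, compound present throughout.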

[14] = CCTE_Shafer_MEA_dev_AB: CCTE's Alamar Blue Assay for Cytotoxicity in the Neural Network Formation Assay, Shafer Lab (AID 2284083; active means hit-call score of the fitted dose curve at least 0.9, where 1 is the maximum;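 further: resazurin reduction fluorescence as viability of cultured neurons; twelve days of exposure from plating with re-dosing on DIV 5 and 9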)
Procedure, shortened: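 Resazurin fluorescence, relative to DMSO, gauges viability after twelve days of exposure that began at plating of rat cortical neurons (1.5 x 10^5 cells/well, 48-well MEA); treatment renewed with full medium exchange on DIV 5 and 9.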

[15] = CCTE_Shafer_MEA_dev_mutual_information_norm: CCTE's Neural Network Formation Assay for Mutual Information Normalization, Shafer Lab (AID 2284091)
Procedure, shortened: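 Neurons from rat cortex were seeded at 1.5 x 10^5 cells/well onto PEI-coated MEAs in a laminin drop, then exposed to compound from day 0 for twelve days. Network recordings on four days gave mutual information, summarised by AUC relative to DMSO.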

[16] = CCTE_Shafer_MEA_acute_AB: CCTE's Alamar Blue Assay for Cytotoxicity in the Neural Acute Assay, Shafer Lab (AID 2284069; active means hit-call score of the fitted dose curve at least 0.9, where 1 is the maximum;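 further: active compounds lower the viability signal compared with DMSO wells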)
Procedure, shortened: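 Resazurin reduction (CellTiter Blue, 1:6 in fresh medium) read at ex 544/em 590 nm marks viability loss relative to DMSO. Cells: primary rat cortical neuron networks on microelectrode arrays, treated after baseline recording at 13 or 15 days in vitro.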

Measured: AC50

CCCCCCCCCCCCCCCCOS(=O)(=O)O
active: [1] 28.9 µM | [2] 6.12 µM

Cn1cc[nH]c1=S
not listed: [1] | [2] | [16]
inactive: all other assays above

FC(F)(F)COC(OCC(F)(F)F)OCC(F)(F)F
not listed: [1] | [2] | [14] | [16]
inactive: all other assays above

FC(F)(F)C(F)(F)C(F)(F)C(F)(F)C(F)(F)C(F)(F)I
not listed: [1] | [2] | [14] | [16]
inactive: all other assays above

OC(CCl)CCl
inactive: [16]

C[C@]12C=CC(=O)C=C1CC[C@H]1[C@@H]3C[C@@H](O)[C@](O)(C(=O)CO)[C@@]3(C)C[C@H](O)[C@@]12F
active: [10] 0.116 µM | [13] 0.57 µM
not listed: [1] | [2] | [6] | [16]
inactive: all other assays above

O=C(Cl)C(F)(F)C(F)(F)C(F)(F)C(=O)Cl
not listed: [1] | [2] | [16]
inactive: all other assays above

OCCC(F)(F)C(F)(F)C(F)(F)C(F)(F)F
not listed: [1] | [2] | [4] | [14] | [16]
inactive: all other assays above
